Rows were chosen to be rich in hits. Some 6% of all compounds tested hit in one or more screens of this group.
PLK1 PBD block – blocks phosphopeptide binding to human PLK1 polo-box domain; AID 720504; Potency, µM, without a hit: max response, negative = inhibition, hits mostly inhibitors; actives 2.8% (n = 360,000); Plk1 PBD binding of FITC phosphopeptide, fluorescence polarization; P53350; further: series mostly up to about 57 µM; nearly all actives have a fitted effect of over 65% in size
VDR inhibitor – vitamin D3 receptor (human) inhibition | actives 0.93% (n = 400,000) | P11473 | VDR-SRC2-3 peptide fluorescence polarization, 2 h | Potency, µM, without a hit: max response, negative = inhibition, actives largely listed as inhibitors
Target sequence (P11473 whole entry, looked up): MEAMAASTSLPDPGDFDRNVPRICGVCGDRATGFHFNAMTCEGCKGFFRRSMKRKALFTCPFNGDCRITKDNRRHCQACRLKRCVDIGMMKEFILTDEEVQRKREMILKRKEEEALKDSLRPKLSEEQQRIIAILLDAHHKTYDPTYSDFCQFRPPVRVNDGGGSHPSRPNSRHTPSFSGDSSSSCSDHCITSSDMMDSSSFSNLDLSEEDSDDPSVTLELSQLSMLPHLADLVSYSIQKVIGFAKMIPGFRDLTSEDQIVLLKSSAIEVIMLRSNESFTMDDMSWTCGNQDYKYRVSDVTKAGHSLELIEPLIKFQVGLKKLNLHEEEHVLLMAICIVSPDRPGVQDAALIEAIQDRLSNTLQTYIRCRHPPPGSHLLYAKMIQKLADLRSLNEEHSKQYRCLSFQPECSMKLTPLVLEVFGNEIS
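The screen uses fluorescence polarization to detect compounds that interfere with recruitment of the SRC2-3 coactivator peptide to VDR; plates are read after 2 h at room temperature.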
Tau fibril ThT – tau fibrillization inhibition (ThT binding) | P10636 | recombinant tau K18 P301L, heparin-induced fibrillization, ThT fluorescence | Potency, µM (highest dose often 57.4 µM), for inactives: at the highest dose activity, negative = inhibition, hits mostly inhibitors | actives 2.1% (n = 270,000) | AID 1460; further: nearly all actives have a fitted effect of over 55% in size
Target sequence (P10636 561-689 P618L limits assumed): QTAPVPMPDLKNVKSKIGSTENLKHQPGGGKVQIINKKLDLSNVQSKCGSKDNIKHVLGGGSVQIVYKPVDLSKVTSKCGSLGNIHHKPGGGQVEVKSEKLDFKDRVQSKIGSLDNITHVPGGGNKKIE
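Fibril formation assay: tau K18 P301L at 15 uM with trace Alexa 594 label, heparin inducer 20 uM, pH 7 sodium acetate buffer, 37 C for 6 hr; endpoint ThT signal.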
Tau fluor cs – counter-screen for tau fibril formation inhibitors; tau K18 P301L Alexa594 fluorescence, heparin fibrillization; Potency, µM (top dose mostly 57.7 µM), for the others: at the top dose activity change, negative = decrease; actives 0.93% (n = 280,000); AID 1463; further: nearly all actives have a fitted effect of over 55% in size
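Human tau K18 P301L (15 uM unlabeled, 0.24 uM Alexa 594-labeled) in 100 mM sodium acetate pH 7 with 20 uM heparin, 6 hr at 37 C. ThT 30 uM added, 1 hr ambient; Alexa 594 FP and total fluorescence read at 555/632 nm.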
Sfp PPTase inh – inhibitors of Bacillus subtilis Sfp phosphopantetheinyl transferase; AID 1490; Biochemical Sfp PPTase activity, qHTS; Potency, µM, for inactives: largest response in the series, negative = inhibition, actives largely listed as inhibitors; Q9F4F7; actives 3.5% (n = 310,000);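 further: the enzyme is Sfp with the accession as filed and its product quenches rhodamine fluorescence; 0% = enzyme reaction without inhibitor and -100% = no enzyme wells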
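Buffer: 50 mM Hepes-Na pH 7.6, 10 mM MgCl2, 0.01% Nonidet P-40, 0.01% BSA. Enzyme 15 nM, pre-exposed to compound 15 min; substrates then added and fluorescence change tracked over 30 min.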
Tau fibril FP – inhibitors of human tau fibril formation; P10636; K18 P301L tau heparin fibrillization, Alexa594 FP, 6 h; Potency, µM (doses to about 57.7 µM), inactives show at the top dose activity, negative = inhibition, usual class: inhibitors; actives 0.39% (n = 280,000); further: nearly all actives have a fitted effect of over 55% in size
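Steps: dispense K18 P301L tau (15 uM plus 0.24 uM Alexa 594 tracer, final) in pH 7 sodium acetate; add compound; add heparin (20 uM final); incubate 6 hr, 37 C; add ThT (30 uM final); after 1 hr ambient, read FP.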
* hit, by the source's call; ? = inconclusive; . = no result given; ! = a repeat was not active; [ ] = dose if it differs, or a comment. The call rests on the fitted dose curve; in most records, active means well fitted curve in the direction sought with a large enough effect; inconclusive means small, poorly fitted or top-dose-only effect, or another doubt; inactive means no such curve, though single readings can be large; an effect the other way counts as inactive or inconclusive. Unless noted, on the % scale 0 is the no-effect control and ±100 the full control effect; potency means the concentration at half of the fitted maximal effect.

SMILES	PLK1 PBD block	VDR inhibitor	Tau fibril ThT	Tau fluor cs	Sfp PPTase inh	Tau fibril FP
CC1(OC(=O)C2CCCC2)C(=O)C=C2C=C(c3ccsc3)N(C3CCCCC3)C=C2C1=O (centres undefined)	-22%	-14%	14µM*!	-8%[11.6 µM]	-4%	?
Cc1cc(C)c(C(=O)COc2cccnc2[N+](=O)[O-])cc1C	?	?	14µM*	?	56µM*	?
O=C(Nc1ccccc1)c1ccc(C(=O)Nc2ccccc2)nc1	19µM*	-11%	-4%	3%	3%	2%
CCOC(=O)N1CCN(C(=O)C2CCN(S(=O)(=O)CC)CC2)CC1	-2%	10%	8%	25µM*[quencher]	12%	?
CCCn1c(SCC(=O)Nc2ccccc2N2CCCCC2)nc2c1c(=O)n(C)c(=O)n2C	-7%	72%	-4%	-3%	35µM*	0%
CC(=O)Oc1ccc(N2C(=O)C3C4C=CC(C5CC45)C3C2=O)cc1[N+](=O)[O-] (centres undefined)	-12%	?	?	-9%	56µM*	-13%
CCN(CC)S(=O)(=O)c1cc(C(=O)Nc2cc(Cl)ccc2N2CCN(C)CC2)ccc1Cl	-2%	11%	?	-23%	50µM*	8%
COC(=O)C1=C(C(=O)OC)SC2(S1)C(C(=O)OC)=C(C(=O)OC)SC1=C2c2cc(C)cc(C)c2NC1(C)C	-18%	-9%	14µM*	?	9%	?
CCOc1ccc(/C=C/C(=O)Nc2ccc3nc(N(CC)CC)cc(C)c3c2)cc1OC	.	-11%	7.1µM*	?	.	?
CC(=O)c1cccc(NC(=O)Cn2c(=O)c(CNc3ccc(C)cc3)cc3cc4c(cc32)OCCO4)c1	.	1%	-17%	18µM*[quencher]	.	?
CC1=NN(C(N)=S)C(=O)C1N=Nc1ccc(Br)cc1 (centres undefined)	-30%	-8%	.	.	9%	.
Cc1ccccc1C(=O)NC1CCN(CC(=O)NC2CCCCC2)CC1	-5%	25%	.	.	15%	.
COC(=O)C1=C(C)NC(=O)/C1=C\c1cc(C)n(-c2cccc(C)c2)c1C	-4%	1%	25µM*	?	?	3%
COCCNC(=O)c1sc2ncn(CC(=O)N3CCCCC3)c(=O)c2c1C	3.4µM*	-23%	5%	3%	2%	-1%
CC1CCCC2(C1)NC(=S)N(c1ccccc1)N2 (centres undefined)	-5%	?	?	-10%	50µM*	-2%
NS(=O)(=O)c1ccc(NC(=S)NC(=O)c2ccco2)cc1	-19%	-27%	-8%	-13%	45µM*!	-13%
O=C(CSc1nc2scc(-c3ccco3)c2c(=O)n1-c1ccccc1)N1CCOCC1	-4%	-16%	-18%	-2%	?	-2%
COc1cccc(OCC(=O)NC2CC(=O)N(c3cccc(OC)c3)C2)c1 (centres undefined)	.	16%	-14%	-15%	.	-1%
CCNC(=S)NS(=O)(=O)c1ccccc1	?	4%	-2%	-3%	79µM*	-2%
COc1ccc(N2C(=S)NC3N2C(=S)NC3(C)c2ccccc2)cc1 (centres undefined)	-13%	5%	?	-14%	?	-17%
Cn1c(/N=C/c2cccs2)nc2ccccc21	-3%	-15%	7%	5%	18%	3%
O=C(Oc1cccccc1=O)c1ccccc1	-26%	14%	?	-8%	25µM*	4%
Cc1ccc(-c2ccc(C(=O)O)o2)cc1Cl	-3%	-3%	9%	11%	-5%	10%
CN1CCN(S(=O)(=O)c2ccc(NC(=S)NC(=O)c3ccccc3)cc2)CC1	27µM*	-2%	-14%	-17%	?	0%
O=C(Cn1nc2ccccc2n1)N/N=C/c1cc(Cl)cc([N+](=O)[O-])c1O	-22%	9%	13µM*	?	25%	8%
SMILES	PLK1 PBD block	VDR inhibitor	Tau fibril ThT	Tau fluor cs	Sfp PPTase inh	Tau fibril FP
S=c1[nH]nc(CCCc2n[nH]c(=S)o2)o1	21µM*	-9%	.	5%	?	-2%
Cc1ccc(O)c(NC(=O)c2noc3c2CCCCC3)c1	-12%	-14%	-11%	25µM*[quencher]	15%	?
NS(=O)(=O)c1ccc(NC(=S)NCc2cccs2)cc1	24µM*	-5%	-3%	-7%	20µM*	1%
O=C(O)[C@H]1CN(CCCP(=O)(O)O)CCN1	.	2%	-4%	-3%	8%	3%
O=C(N/N=C/c1cc2c(cc1[N+](=O)[O-])OCO2)c1cccnc1	-15%	-13%	.	.	-16%	.
CCc1nc(SCC(=O)c2ccc3c(c2)OCCO3)c2ccccc2n1	-18%	?	?	-27%	50µM*	-8%
O=C(Nc1ccc(Cl)cc1)c1cccs1	-5%	4%	3%	-12%	-6%	6%
NS(=O)(=O)c1ccc(NC(=O)CN2CCN(S(=O)(=O)c3ccc(F)cc3)CC2)cc1	4.7µM*	?	.	.	13%	.
Cc1cc(C)c(OCC(=O)OCC(=O)NCc2ccco2)c(C)c1	3%	.	.	.	.	.
COc1ccc(NC(=O)CN(C)C(=O)c2cc3c(s2)CCC3)cc1	7.5µM*	4%	.	.	.	.
O=C(O)c1cccc(S(=O)(=O)Nc2ccc(O)c(Sc3nc4ccccc4s3)c2)c1	21µM*	-27%	-17%	-11%	-2%	-4%
CN(C)c1ccc(CNS(=O)(=O)c2csc(C(N)=O)c2)cc1	0%	-20%	-4%	-10%	7%	-7%
CC1=Nc2nc(N3CCCCC3)c(C#N)c3c4c(nc(c23)N1)N(c1ccc(C(C)C)cc1)C(=O)C4	0%	7%	13µM*	-30%	?	?
CCN1C/C(=C/c2cccs2)c2nc3ccccc3c(C(=O)O)c2C1	-29%	15%	?	-17%	45µM*	-6%
O=C(O)c1[nH]c(-c2ccccc2)c2c1C(=O)N(C1CC1)C2=O	-10%	.	.	.	.	.
CC(C)(C)C(=O)Nc1ccc(NC(=O)C(C)(C)C)cc1	-25%	-9%	-7%	-14%	24%	5%
O=C1NCC(c2ccccc2)C1C(=O)N/N=C\c1ccc(-c2cccc(Cl)c2Cl)o1 (centres undefined)	-5%	1%	-16%	?	-29%	7%
Cc1ccc2c(C)c(C(=O)N3CCN(Cc4ccc5c(c4)OCO5)CC3)oc2c1C	4%	12%	.	.	79µM*	.
COc1ccc(-c2nn(C)c3sc(C(=O)Nc4cc(OC)c(OC)c(OC)c4)cc23)cc1OC	.	0%	?	2.5µM*[quencher]	.	?
COc1c2n(C)ccc3c-2n(c(=O)c1=O)c1ccccc31	-1%	?	.	.	.	.
O=c1c2c(nc3cc(-c4cccc(F)c4)[nH]n13)CCC2	24µM*	-11%	-22%	-3%	9%	2%
O=C(Nc1ccc(S(=O)(=O)Nc2cnc3ccccc3n2)cc1)c1ccc(Cl)cc1Cl	-14%	-16%	.	.	.	.
CC(C)c1ccc(-c2nc(N3CCCCC3)[nH]c(=O)c2C#N)cc1	-11%	-5%	2%	5%	9%	2%

Screening results deposited in PubChem by National Center for Advancing Translational Sciences (NCATS).
